Reference: the supplement of paper PMC10981050
Where “and” joins values, the source holds several entries; their conditions need not be identical. Equal entries are not always repeated. Structures can show the parent of a compound that is named as a salt.

Experiments:
Experiment in all cases: cell viability relative to vehicle control; higher = less cytotoxic
Conditions in all cases: 10 µM
K562 = tested on: K562
Method in brief: (§1)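 Each screen used CRISPR-edited mutant and wild-type clones from four leukaemia lines. Compounds were acoustically dispensed at a single 10 µM dose, and CellTiter-Glo luminescence was read after 48 h with the supernatant first removed. Viability was analysed in Genedata Screener and given as percent of the on-plate vehicle control.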

MARIMO = tested on: MARIMO
Method in brief: as §1

MOLM14 = tested on: MOLM14
Method in brief: as §1

OCI-AML2 = tested on: OCI-AML2
Method in brief: as §1

| Compound | cell viability (K562; SRSF2 genotype: SRSF2 P95H/wt) | cell viability (K562; SRSF2 genotype: SRSF2 wt/wt) [%] | cell viability (MARIMO; SRSF2 genotype: SRSF2 P95H/wt) [%] | cell viability (MARIMO; SRSF2 genotype: SRSF2 wt/wt) [%] | cell viability (MOLM14; SRSF2 genotype: SRSF2 P95H/wt) [%] | cell viability (MOLM14; SRSF2 genotype: SRSF2 wt/wt) [%] | cell viability (OCI-AML2; SRSF2 genotype: P95H/wt) [%] | cell viability (OCI-AML2; SRSF2 genotype: wt/wt) [%] |
| --- | --- | --- | --- | --- | --- | --- | --- | --- |
| CC12NC(Cc3ccccc31)c1ccccc12 (single isomer, unassigned; (+)) [(+)-MK 801 maleate] | 92.8% and 93.5% | 93.2 | 85.7 | 91.7 | 91 | 91.5 | 86.7 | 99.1 |
| NCC(O)c1ccc(O)cc1 (racemic) [(+,-)-Octopamine HCl] | 91.4% and 95.7% | 97.6 | 96.5 | 96.5 | 99.5 | 96.8 | 93.1 | 97.3 |
| CCc1c(C(=O)C(N)=O)c2c(OCC(=O)O)cccc2n1Cc1ccccc1 | 93.5% and 89.8% | 88.8 | 82.6 | 92 | 93.1 | 95.2 | 84 | 90.6 |
| C[C@]12CC[C@H](O)CC1=CC[C@@H]1[C@@H]2CC[C@]2(C)C(=O)CC[C@@H]12 [Dehydroepiandrosterone (DHEA)] | 89.1% and 108% | 102 | 98.1 | 101 | 108 | 103 | 110 | 93.2 |
| COc1ccc2c(c1OC)CN1CCc3cc4c(cc3C1C2)OCO4 (stereo unspecified) [Tetrahydroberberine] | 86.9% and 87% | 81.9 | 69.8 | 85 | 81.2 | 86.6 | 73 | 72.8 |
| CN(C)Cc1c[nH]c2ccccc12 [Gramine] | 101% | 100 | 102 | 102 | 99.6 | 100 | 102 | 98.9 |
| CCN1C[C@]2(COC)CC[C@H](OC)[C@]34C1[C@H](C[C@H]23)[C@@]1(O)C[C@H](OC)[C@H]2C[C@@H]4[C@@H]1[C@H]2O [Talatisamine] | 110% and 104% | 108 | 104 | 108 | 105 | 106 | 101 | 107 |
| COC(=O)C1=CCCN(C)C1 [Arecoline HBr] | 93.5% and 96.8% | 97.5 | 96 | 99 | 97.4 | 99.9 | 92 | 106 |
| CC(C)N(CCNC(=O)CN1CCCC1=O)C(C)C [Pramiracetam] | 96.6% and 106% | 104 | 98.4 | 111 | 107 | 102 | 98.1 | 105 |
| Cn1c(CCCC(=O)O)nc2cc(N(CCCl)CCCl)ccc21 [Bendamustine HCL] | 97.2% and 96.8% | 96.3 | 94.5 | 104 | 86.3 | 97.8 | 66.5 | 83 |
| COCC1(CO)C(=O)C2CCN1CC2 (stereo unspecified) | 35.9% and 43.5% | 63.5 | 65.3 | 57.5 | 9.18 | 3.69 | 14.8 | 15.9 |
| CC(C)[C@]12O[C@H]1[C@@H]1O[C@]13[C@]1(O[C@H]1C[C@H]1C4=C(CC[C@@]13C)C(=O)OC4)[C@@H]2O [Triptolide] | 5.55% and 15% | 8.7 | 10.4 | 6.31 | 2.33 | 0.54 | 5.79 | 16 |
| CN1C2CC(OC(=O)C(CO)c3ccccc3)CC1C(O)C2 (stereo unspecified) [Raceanisodamine] | 107% and 103% | 107 | 99 | 111 | 100 | 107 | 99.6 | 104 |
| c1cc2c(cc1[C@H]1OC[C@H]3[C@@H]1CO[C@H]3c1ccc3c(c1)OCO3)OCO2 [Asarinin] | 99.6% and 99.4% | 102 | 91.7 | 104 | 100 | 103 | 89.1 | 89.4 |
| OC1CC2CCC(C1)N2 (stereo unspecified) [Nortropine Hydrochloride] | 101% and 98.7% | 101 | 102 | 107 | 97.2 | 102 | 105 | 94.8 |
| COc1cc2c(cc1O)C[C@H]1c3c(cc(O)c(OC)c3-2)CCN1C [Boldine] | 99.6% and 100% | 99 | 94.1 | 88.6 | 96.5 | 101 | 95.3 | 91 |
| CC(=O)O[C@@]12CO[C@@H]1C[C@H](O)[C@@]1(C)C(=O)[C@H](O)C3=C(C)[C@@H](OC(=O)[C@H](O)[C@@H](NC(=O)c4ccccc4)c4ccccc4)C[C@@](O)([C@@H](OC(=O)c4ccccc4)[C@H]21)C3(C)C [10-deacetyl-paclitaxel] | 25.2% and 36.9% | 34.3 | 7.89 | 4.88 | 9.1 | 3.82 | 10.3 | 15.4 |
| O=C(c1ccccc1O)c1[nH]c(Cl)c(Cl)c1-n1c(C(=O)c2ccccc2O)cc(Cl)c1Cl [Marinopyrrole A (Maritoclax)] | 12.6% and 15.9% | 14.3 | 24.9 | 21.3 | 13.5 | 12.8 | 4.26 | 11.9 |
| CN1[C@@H]2CC[C@H]1C[C@@H](OC(=O)C(CO)c1ccccc1)C2 (stereo partly specified) [Atropine sulfate] | 105% and 99.4% | 100 | 105 | 112 | 110 | 107 | 94 | 97.8 |

| Compound | cell viability (K562; SRSF2 genotype: SRSF2 P95H/wt) | cell viability (K562; SRSF2 genotype: SRSF2 wt/wt) [%] | cell viability (MARIMO; SRSF2 genotype: SRSF2 P95H/wt) [%] | cell viability (MARIMO; SRSF2 genotype: SRSF2 wt/wt) [%] | cell viability (MOLM14; SRSF2 genotype: SRSF2 P95H/wt) [%] | cell viability (MOLM14; SRSF2 genotype: SRSF2 wt/wt) [%] | cell viability (OCI-AML2; SRSF2 genotype: P95H/wt) [%] | cell viability (OCI-AML2; SRSF2 genotype: wt/wt) [%] |
| --- | --- | --- | --- | --- | --- | --- | --- | --- |
| C[N+](C)(C)CCCCCCCCCC[N+](C)(C)C [Decamethonium Bromide] | 100% and 109% | 111 | 98.9 | 102 | 102 | 101 | 120 | 102 |
| O=C([O-])C(Cl)Cl.[Na+] [Sodium dichloroacetate (DCA)] | 96.5% and 94.6% | 97.6 | 96.1 | 104 | 95.3 | 99 | 96.7 | 101 |
| CN1CCC(c2c[nH]c3ccc(O)cc23)CC1 | 107% and 100% | 102 | 101 | 104 | 103 | 102 | 91.8 | 105 |
| CN1[C@@H]2CC[C@H]1C[C@@H](OC(=O)[C@H](CO)c1ccccc1)C2 [Hyoscyamine (Daturine)] | 104% and 93.5% | 91.9 | 104 | 107 | 99.2 | 102 | 95.4 | 113 |
| CN1C(=O)COc2c(C(=O)NC3CN4CCC3CC4)cc(Cl)cc21 (stereo unspecified) [Azasetron HCl] | 96.6% and 91.5% | 94.9 | 92.8 | 98.7 | 90.5 | 97.3 | 95.9 | 94.7 |
| C[C@]12CCC(=O)C[C@@H]1CC[C@@H]1[C@@H]2CC[C@]2(C)[C@@H](O)CC[C@@H]12 [Dihydrotestosterone (DHT)] | 97% and 97.8% | 97.7 | 95.3 | 109 | 93.9 | 102 | 96.5 | 101 |
| CC(=O)OC12COC1CC(O)C1(C)C(=O)C(O)C3=C(C)C(O)CC(O)(C(OC(=O)c4ccccc4)C21)C3(C)C (stereo unspecified) [10-DAB (10-Deacetylbaccatin)] | 103% and 110% | 103 | 109 | 108 | 111 | 105 | 105 | 98.3 |
| CN(C)[C@@H]1C(=O)C(C(N)=O)=C(O)[C@@]2(O)C(=O)C3=C(O)c4c(O)cccc4[C@@](C)(O)[C@H]3[C@H](O)[C@@H]12 [Oxytetracycline dihydrate] | 98.3% and 102% | 101 | 104 | 100 | 97.6 | 103 | 103 | 92.6 |
| CC[N+](C)(CC)CCOC(=O)C(O)(c1ccccc1)c1ccccc1 [Methylbenactyzine Bromide] | 95.9% and 96.8% | 100 | 97.7 | 104 | 96.1 | 102 | 97.7 | 91 |
| CCNc1nc(Cl)nc(NC(C)C)n1 [Atrazine] | 97.5% and 94.1% | 98.2 | 90.6 | 102 | 93.9 | 97 | 99.1 | 104 |
| CC(C)C(Br)C(=O)NC(N)=O (stereo unspecified) [Bromisoval] | 99.8% and 99.2% | 94.8 | 95.8 | 108 | 92 | 104 | 93.2 | 95 |
| O=C(NC(=O)c1c(F)cccc1F)Nc1ccc(OC(F)(F)C(F)OC(F)(F)F)c(Cl)c1 (stereo unspecified) [Novaluron] | 110% and 101% | 113 | 94.2 | 98.4 | 106 | 106 | 98.1 | 109 |
| COc1ccc2c(c1)[nH]c1c(C)nccc12 [Harmine hydrochloride] | 88.3% and 94.7% | 92.7 | 79.5 | 87.7 | 54.3 | 66.8 | 38.1 | 49.9 |
| C=CC[C@]1(O)CC[C@H]2[C@@H]3CCC4=CC(=O)CCC4=C3C=C[C@@]21C [Altrenogest] | 92.6% and 98.1% | 97.5 | 99.9 | 102 | 99.8 | 107 | 109 | 96.9 |
| CN1C2CC(O)CC1C1OC12 (stereo unspecified) [Scopine] | 100% and 97.1% | 95.5 | 101 | 103 | 97 | 100 | 93.6 | 106 |
| COc1cc2c(cc1OC)C(Cc1ccc(O)c(Oc3cc4c(cc3OC)CCN(C)C4Cc3ccc(O)cc3)c1)N(C)CC2.[O-][Cl+3]([O-])([O-])O (stereo unspecified) [Liensinine diperchlorate] | 87% and 79.8% | 77.4 | 64.6 | 76.3 | 61.7 | 77.2 | 63.7 | 63.7 |
| Cc1c(N[C@@H](c2nnc(-c3ccc(C#N)cc3)o2)[C@H](C)O)ccc(C#N)c1Cl | 87.6% and 86.2% | 100 | 88.4 | 96.5 | 88.9 | 100 | 100 | 102 |
| CC[C@H]1[C@@H]2C[C@H]3[C@@H]4N(C)c5ccccc5[C@]45C[C@@H]([C@@H]2[C@H]5O)N3[C@@H]1O [Ajmaline] | 95.7% and 94% | 98.5 | 90.6 | 96.2 | 94.6 | 98.4 | 93.9 | 97.9 |
